By inhibition is commonly meant the relative decrease from the control value, in per cent.

Screen size: about 330,000 compounds; about 5,800 (1.8%) were called active. Rule as the data show it: active = inhibition mostly above about 38% (no sharp cut-off); inactive = mostly below about 40%. This excerpt belongs to a sample that is enriched for actives.

Sequence of Orexin/Hypocretin receptor type 1 (Homo sapiens) (O43613 whole entry, looked up): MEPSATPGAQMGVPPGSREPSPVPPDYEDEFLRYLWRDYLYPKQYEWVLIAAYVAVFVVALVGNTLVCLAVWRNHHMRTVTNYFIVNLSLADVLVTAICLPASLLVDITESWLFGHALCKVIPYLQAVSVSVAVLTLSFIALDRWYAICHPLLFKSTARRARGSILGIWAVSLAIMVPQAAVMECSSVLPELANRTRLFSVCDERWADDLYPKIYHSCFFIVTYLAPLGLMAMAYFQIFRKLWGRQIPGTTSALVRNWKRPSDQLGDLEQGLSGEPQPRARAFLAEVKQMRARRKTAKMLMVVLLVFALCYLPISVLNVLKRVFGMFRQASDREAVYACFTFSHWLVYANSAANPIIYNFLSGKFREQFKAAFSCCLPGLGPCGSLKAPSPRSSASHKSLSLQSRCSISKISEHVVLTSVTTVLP

This assay has as its target Orexin/Hypocretin receptor type 1 (Homo sapiens) (UniProt O43613). The assay can be described thus: blocks the human orexin 1 receptor (AID 485270).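 Also: 0% = agonist challenge alone and 100% = reference antagonist.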 The note with it: OX1R-expressing cells, FRET antagonist read-out; at 6.6 µM; stronger effect = higher value.
Turning to `COc1ccc(N(C)C(=O)CCS(=O)(=O)c2cccc3nsnc23)cc1`, the inhibition was 128% (active).

Take `CCOc1cc(-c2cc(-c3ccc(NC(C)=O)cc3)nc(N)c2C#N)ccc1O`: the inhibition was 25.9% (inactive).

For the compound `CC1Cc2ccccc2N1S(=O)(=O)c1cccc(C(=O)OCC(=O)N2CCOCC2)c1` (stereo not drawn), the inhibition is 7.49% (inactive).

As for `CC(C)(C)NCC(O)COc1cccc2[nH]c(=O)[nH]c12` (stereo not drawn), the inhibition was 8.82% (inactive).

In the case of `Oc1ccc(N=Nc2nccs2)c(O)c1`, the inhibition was 58.9% (active).

For `COc1ccc(NC(=O)CNc2cc(S(=O)(=O)N3CCOCC3)ccc2N2CCOCC2)c(OC)c1`, the inhibition is 17.1% (inactive).

Turning to `O=C(CCS(=O)(=O)c1cccc2nonc12)NCCc1ccccc1Cl`, the inhibition is 40.5% (inactive).

Consider `O=C(CSc1ncnc2sccc12)NC1CCS(=O)(=O)C1` (stereo not drawn), for which the inhibition was 4.8% (inactive).

For the compound `Fc1ccccc1/C=N/n1c(-c2cccnc2)n[nH]c1=S`, the inhibition is 11.6% (inactive).

Take `CC(=O)c1cccc(OCC(=O)OCC(=O)Nc2cc(S(=O)(=O)N3CCCCC3)ccc2C)c1`: the inhibition is 9.5% (inactive).

For the compound `COc1ccc(S(=O)(=O)N(C)C[C@@H]2Oc3ccc(NC(=O)Nc4c(C)noc4C)cc3C(=O)N([C@H](C)CO)C[C@@H]2C)cc1`, the inhibition was 5.98% (inactive).

For `COc1cccc(/C=N/Nc2cc(C)nc(-c3ccccc3O)n2)c1O`, the inhibition is 107% (active).

Turning to `C[C@H](CO)N1C[C@H](C)[C@H](CN(C)CC2CC2)Oc2ccc(NC(=O)CCN3CCOCC3)cc2C1=O`, the inhibition was -2.5% (inactive).

As for `CN(C)C(=O)c1coc2nc3ccccc3nc12`, the inhibition was 7.78% (inactive).

As for `O=C(Nc1cccc(S(=O)(=O)N2CCCC2)c1)c1cncc(Br)c1`, the inhibition was -1.91% (inactive).

Turning to `COc1ccc(CN(C)C(=O)c2cc(-c3ccc(C)cc3C)nc3ccccc23)c(OC)c1OC`, the inhibition is 43.5% (active).

`COc1cccc(C(=O)NNC(=O)c2cccc(F)c2)c1`: the inhibition was -10.7% (inactive).

Turning to `O=[N+]([O-])c1ccc(N=Cc2c(O)ccc3ccccc23)cc1`, the inhibition is 26.6% (inactive).

`CC(Sc1ccccc1F)C(=O)Nc1cccc(S(=O)(=O)N2CCOCC2)c1` (stereo not drawn): the inhibition is 9.63% (inactive).

In the case of `O=C(C1CCCN(S(=O)(=O)c2ccccc2)C1)N1CCN(c2ccc(F)cc2)CC1` (stereo not drawn), the inhibition was 13.8% (inactive).

`N/C(=N\OC(=O)CCc1ccccc1)c1ccc(Cl)cc1`: the inhibition was 18.5% (inactive).

Take `CCC1C(=O)c2ccccc2N(C)C1=O` (stereo not drawn): the inhibition is 17.9% (inactive).

On to `Cc1ccc(S(=O)(=O)NC2CCCCCC2)cc1`, for which the inhibition was 10.9% (inactive).

Take `C=CC[C@H](CC(=O)NCCO)C(=O)N[C@@H](COC(=O)[C@@H](CC=C)Cc1ccc(F)cc1)Cc1c[nH]c2ccccc12`: the inhibition is 5.23% (inactive).

In the case of `O=C(COC(=O)CSc1ccccc1)Nc1ccc(F)cc1F`, the inhibition is 13.6% (inactive).

For `Cc1nc(C)c(-c2nnc(-c3cccc(S(=O)(=O)N(C)C)c3)o2)cc1C(=O)NN`, the inhibition is 1.5% (inactive).

Take `O=C(COC(=O)c1ccc(O)cc1O)c1ccc2c(c1)OCCO2`: the inhibition is 9.27% (inactive).

In the case of `Cc1ccc2c(c1)c1ncn(CCC3=CCCCC3)c(=O)c1n2C`, the inhibition is 18.4% (inactive).

Consider `CN=C(Nc1cccc(S(=O)(=O)N2CCOCC2)c1)c1ccccc1`, for which the inhibition is 2.1% (inactive).

As for `COC(=O)c1ccc(/C=N/NC(=O)C(=O)N2CCCCCC2)cc1`, the inhibition was 44.8% (inactive).

In the case of `COC(=O)c1ccc(CNC(=O)c2ccc(S(=O)(=O)N3CCCCCC3)cc2)cc1`, the inhibition was 13.9% (inactive).

Consider `C[C@H](CO)N1C[C@H](C)[C@@H](CN(C)S(=O)(=O)c2ccc(F)cc2)Oc2c(NC(=O)Nc3ccccc3)cccc2C1=O`, for which the inhibition was 3.72% (inactive).

For the compound `NC(=S)N/N=C/c1ccc([N+](=O)[O-])cc1`, the inhibition is 50.9% (active).

Consider `O=C(COC(=O)c1ccc(F)cc1)Nc1ccc2c(c1)OCO2`, for which the inhibition is 7.07% (inactive).

`COc1ccc(CN(Cc2ccc(OC)cc2)C(=O)c2cccs2)cc1`: the inhibition is 5.1% (inactive).

For `Cc1noc(C)c1S(=O)(=O)N(C)C[C@H]1Oc2ccc(NC(=O)C3CC3)cc2C(=O)N([C@H](C)CO)C[C@@H]1C`, the inhibition was 3.87% (inactive).

`COc1ccccc1N1CC(C(=O)Nc2ccc(S(=O)(=O)N3CCOCC3)cc2)CC1=O` (stereo not drawn): the inhibition was 91.1% (active).

Take `O=C1OCCN1C(=O)[C@H]1[C@H](c2ccc(Cl)cc2)C(c2cccc(Cl)c2)=NN1c1ccc(Br)cc1`: the inhibition is -1.81% (inactive).

Turning to `COc1ccc(-c2noc(CCCC(=O)NC3CCCC3)n2)cc1OC`, the inhibition was 14.1% (inactive).

Turning to `Cc1cccc(-c2nnc(SCC(=O)O)n2Cc2ccccc2)c1`, the inhibition is -2.09% (inactive).

With `COCCn1c(C)cc(C(=O)CSc2nc3ccccc3c(=O)n2C(C)COC)c1C` (stereo not drawn), the inhibition is 9.56% (inactive).

As to `O=c1[nH]c(-c2cccs2)nc2ccccc12`, the inhibition is 42.7% (inactive).

For the compound `O=C(N[C@H]1C/C=C\C(c2ccc(F)cc2)N(Cc2ccccc2)C(=O)C1)OCC1c2ccccc2-c2ccccc21` (stereo partly drawn), the inhibition was 14.6% (inactive).

In the case of `Cc1ccc(-n2c(C)cc(C(=O)CSc3nnc4ccccn34)c2C)cc1`, the inhibition is 12.3% (inactive).

For the compound `CC(CNC(=O)Cn1cnc2c(OCc3ccccc3)ncnc21)c1ccccc1` (stereo not drawn), the inhibition was 3.56% (inactive).

With `COc1ccc(/C=C2\SC(=O)N(CCC(=O)NC3CCS(=O)(=O)C3)C2=O)cc1` (stereo not drawn), the inhibition was 49.4% (active).

Take `COC(=O)CNC(=O)c1ccc2c(c1)S(=O)(=O)c1ccccc1C2=O`: the inhibition is 172% (active).

Regarding `O=C(O[C@H]1[C@H](Cc2ccccc2)NS(=O)(=O)[C@H]2C[C@@H]3C=C[C@]12O3)c1ccc([N+](=O)[O-])cc1`, the inhibition was 15.9% (inactive).

Regarding `CCC1(CC)Cc2ccccc2-c2nc3ccccc3c(=O)n21`, the inhibition was 8.19% (inactive).

For `CCN(CC)CCN1C(=O)C(=O)/C(=C(/O)c2ccc(OC)c(OC)c2)C1c1ccccn1` (stereo not drawn), the inhibition was 51.5% (active).

Consider `CC[C@]12c3[nH]c4cc(CCC(=O)N(C)C)ccc4c3CCN1C(=O)[C@@H](CC(=O)NCCCN(C)C)C[C@@H]2C(=O)N1CCN(C(=O)c2ccco2)CC1`, for which the inhibition was -2.47% (inactive).

Regarding `COC(=O)c1sccc1NC(=O)CSc1ccccc1NS(=O)(=O)c1cc(Cl)ccc1Cl`, the inhibition was 60.7% (active).

On to `Cc1ccc(S(=O)(=O)N2[C@@H](c3ccc(Br)cc3)C(C(=O)O)=C[C@H]2CC2CCCC2)cc1`, for which the inhibition was 31.2% (inactive).

For the compound `O=C(CSc1ncn[nH]1)Nc1ccc(Br)cc1Br`, the inhibition was 5.47% (inactive).

Take `O=C(Oc1ccccc1C(=S)N1CCCCC1)c1cc([N+](=O)[O-])cc([N+](=O)[O-])c1`: the inhibition is 123% (active).

Consider `CCOC(=O)CSC1=N/C(=C/c2ccc(-n3cncn3)cc2)C(=O)N1C(C)=O`, for which the inhibition was 64.5% (active).

For the compound `CC(C)(C)NC(=O)CN(C(=O)c1csnn1)c1ccccc1-c1ccccc1`, the inhibition is 67.4% (active).

In the case of `Cc1ccccc1NCC(=O)N/N=C\c1ccc([N+](=O)[O-])s1`, the inhibition was 20.9% (inactive).

These data come from PubChem BioAssay AID485270 (The Scripps Research Institute Molecular Screening Center, 2010).
